Screens: PubChem, National Center for Advancing Translational Sciences (NCATS)
S2 tox – viability counter-screen for ATXN expression inhibitors; S2 cells (HEK-293 line with an ATXN2-luciferase reporter) viability, CellTiter-Fluor protease fluorescence, 24 h; Potency, µM (titrated, usually from 56.7 µM), actives largely listed as cytotoxic; hit rate 0.49% among 400,000; further: nearly all actives have a fitted effect of over 40% in size
KB-3-1 cytotox – kills parental KB-3-1 adenocarcinoma cells | KB-3-1 viability, CellTiter-Glo ATP luminescence, 72 h | Potency, µM (doses to about 46.1 µM), usual class: cytotoxic | hit rate 1.4% among 400,000 | AID 1347075; further: on the % scale 0 is the no-effect control and ±100 the full control effect; nearly all actives have a fitted effect of over 60% in size
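Screening of KB-3-1 cells (DMEM, 10% FBS, phenol-red free) ran from lowest to highest compound concentration; after 72 h at 37 °C viability was read luminescently and curves fitted.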
HT1080NT lethal – kills 2HG-producing HT-1080-NT fibrosarcoma cells. HT-1080-NT fibrosarcoma viability, CellTiter-Glo ATP luminescence, 48 h. Potency, µM (highest dose often 46.1 µM), without a hit: at the highest dose activity, negative = less viability, usual class: cytotoxic. hit rate 1.6% among 360,000. AID 686970;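 further: NT is the 2HG producing partner of a matched IDH1 knockdown line; 0% = DMSO-treated cells and -100% = media-only wells without cells; nearly all actives have a fitted effect of over 55% in size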
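Read-out is CellTiter-Glo luminescence after 10 minutes at room temperature, following 48 hours' compound treatment of HT-1080-NT cells (750 cells/well, RPMI, 5% FBS, 37 degrees C).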
KB-V1 MDR tox – KB-V1 MDR subline cytotoxicity. AID 1347076. hit rate 3.4% among 400,000. Potency, µM (doses to about 46.1 µM), usual class: cytotoxic. KB-V1 MDR cells viability, CellTiter-Glo, 72 h; further: on the % scale 0 is the no-effect control and ±100 the full control effect; nearly all actives have a fitted effect of over 60% in size
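qHTS viability screen in drug-selected KB-V1 MDR cells: 72 h compound treatment at 37 degrees C, ATP luminescence end point.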
HT1080 IDH1KD tx – toxicity to HT-1080 IDH1 knockdown cells (counter line); HT-1080 IDH1 knockdown viability, ATP luminescence, 48 h; Potency, µM (doses to about 46.1 µM), without a hit: at the highest dose activity, negative = toxicity, actives largely listed as cytotoxic; hit rate 2% among 360,000;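 further: 0% = DMSO wells and -100% = cell-free medium wells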
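Knockdown cells (IDH1KD HT-1080) received compounds 2 h after plating at 750 cells/well and were kept 48 h at 37 °C in 5% FBS RPMI. A CellTiter-Glo luminescence read gave % activity for curve fitting.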
ATXN2 expr inh – inhibitors of ATXN2 expression; HEK-293 ATXN2-luciferase reporter, luminescence, 24 h; AID 1745845; hit rate 0.72% among 360,000; Potency, µM (top dose mostly 57 µM), without a hit: top-dose activity change, negative = inhibition, usual class: inhibitors; further: on the % scale 0 is the no-effect control and ±100 the full control effect; nearly all actives have a fitted effect of over 55% in size
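ATXN2-luciferase reporter cells (luciferase flanked by upstream and downstream ATXN2 gene portions) were treated 24 h at 37 °C with compounds at up to 57 uM. SteadyGlo luminescence gave expression; GF-AFC fluorescence gave viability.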
* = called active by the depositor; i = inactive; ? = inconclusive; / = not tested or not shown; [ ] = dose if it differs, or a comment. Rows were chosen to be rich in hits. Some 6.2% of all compounds tested hit in one or more screens of this group. The call rests on the fitted dose curve; in most records, active means well fitted curve in the direction sought with a large enough effect; inconclusive means small, poorly fitted or top-dose-only effect, or another doubt; inactive means no such curve, though single readings can be large; an effect the other way counts as inactive or inconclusive. Potency means the concentration at half of the fitted maximal effect.

SMILES	S2 tox	KB-3-1 cytotox	HT1080NT lethal	KB-V1 MDR tox	HT1080 IDH1KD tx	ATXN2 expr inh
CC1CCN(C(=O)Cn2c(SCC(=O)Nc3nccs3)nc3ccccc32)CC1	i	i	-3.8%	4.61µM*	-2.5%	-12.1%
CCOC(=O)c1c(NS(=O)(=O)c2ccc(Br)cc2)sc2c1CCC2	i	i	-0.6%	i	3.0%	3.3%
C/C(=N\Nc1nc(N2CCCCC2)nc(N2CCOCC2)n1)c1ccccc1O	i	?	?	16.4µM*	18.4µM*	?
O=C(NC(c1ccc2ccccc2n1)c1cccs1)C1CCN(Cc2cccc(C(F)(F)F)c2)CC1 (centres undefined)	?	?	?	?	16.4µM*	0.0%
COC(c1ccc2c(c1)CN(C(=O)Cn1nc(C)c3ccccc3c1=O)CCO2)C1CCCCC1 (centres undefined)	i	/	/	/	/	/
CCOC(=O)C1CCN(Cc2nc3ccccc3c(=O)n2-c2ccc(F)cc2)CC1	i	i	-2.5%	4.11µM*	-1.2%	-6.0%
CN(C)CCCNC(=O)C[C@H]1C[C@H](C(=O)N2CCOCC2)[C@@]2(CCC3CCCC3)c3[nH]c4cc(-c5ccco5)ccc4c3CCN2C1=O	/	?	?	i	?	25.1µM*
O=C(N/N=C/c1ccc([N+](=O)[O-])o1)c1ccncc1	i	i	?	i	18.4µM*	?
Cc1ccc(C(=O)NCCSCc2ccccc2)cc1[N+](=O)[O-]	i	i	4.2%	20.6µM*	24.9%	6.2%
CCC1CCCCN1CCCNC(=O)c1cc2c(Cl)nc3ccc(C)cc3c2s1 (centres undefined)	/	i	/	i	/	/
C=C1C=C(C)n2ncc(C(=O)Nc3ccc(F)cc3F)c2N1	/	i	/	i	/	/
C/C(=N\NC(=O)c1ccc(Cl)cc1)c1ccc(Br)s1	i	?	-26.8%	i	-7.5%	-13.2%
COc1ccc(Cn2c(C(=O)O)c(CNCc3ccco3)c3ccc(C)cc32)cc1	7.94µM*	?	/	i	/	-13.4%
Cc1ccc2c(c1)=N/C(=N\c1[nH]c(O)c3ccccc13)N=2	/	?	23.1µM*	?	?	/
COc1cc(CNC(=O)Nc2nc(C(N)Cc3ccc(Cl)cc3)cs2)cc(OC)c1OC (centres undefined)	25.1µM*	?	6.51µM*	i	?	?
Cc1cc(N2CCN(C)CC2)nc2ccc(NC(=O)Nc3ccc(Cl)cc3)cc12	i	i	/	i	/	13.0%
CCOc1ccc(-n2c(SCC(=O)N3CCOCC3)nc3c([nH]c4ccccc43)c2=O)cc1	i	i	/	?	/	2.8%
COc1ccc(C(=O)NCC(=O)OCc2cc(=O)n3nc(C4CCCCC4)sc3n2)cc1	i	i	/	i	/	8.5%
C=CC[C@@H](CC(=O)N(CCO)Cc1ccccc1)C(=O)N[C@H](COC(=O)[C@@H](CC=C)CC(=O)OC(C)(C)C)c1ccccc1	/	?	?	?	-5.1%	?
Cc1cccc(NC(=O)CSc2nc3ccccc3nc2N2CCCCC2)c1C	i	i	/	i	/	7.0%
CCOc1cc(CNC(=O)NC2COc3ccc(OC)cc3C2)cc(OCC)c1OCC (centres undefined)	/	i	/	i	/	/
CCCCNC(=O)Cn1c(SCc2cccc(F)c2)nc2ccncc21	/	i	/	i	/	/
O=C(c1cccc(S(=O)(=O)N2CCOCC2)c1)N1CCN(c2ccccc2)CC1	i	i	5.6%	18.4µM*	11.2%	1.6%
Cc1ccc(Cn2c(C)c(C(=O)NCc3cccc(C(F)(F)F)c3)sc2=O)cc1	i	i	-12.0%	?	0.6%	5.6%
COc1cc(CNC(=O)Nc2nc(C(N)c3ccccc3)cs2)cc(OC)c1OC (centres undefined)	i	?	-19.7%	?	-15.6%	-2.8%
SMILES	S2 tox	KB-3-1 cytotox	HT1080NT lethal	KB-V1 MDR tox	HT1080 IDH1KD tx	ATXN2 expr inh
CCc1ccccc1NS(=O)(=O)c1cc(Br)cc2c1N(C(=O)C1CC1)CC2	i	i	/	i	/	-8.4%
OCCCn1c(-c2ccccc2)csc1=Nc1ccccc1	?	i	-12.6%	?	-14.8%	6.3%
CC(C)CCn1c(=O)c2ccccc2n2c(CCl)nnc12	?	?	18.4µM*	i	?	?
CC(=O)CSc1nc(N)c(C#N)c(-c2cccs2)c1C#N	i	i	-24.0%	18.4µM*	?	-19.2%
COc1cc(/C=N/NC(=O)c2ccc(NC(=O)C3CCCCC3)cc2)ccc1O	i	i	?	i	11.6µM*	?
CCCCNC(=O)c1sc2ncnc(NCC3CCCO3)c2c1C (centres undefined)	i	/	/	/	/	/
COc1ccc2nc(C)cc(Nc3ccc(Cl)c(Cl)c3)c2c1	22.4µM*	?	/	?	/	25.1µM*
O=c1cc(CSc2ccc(Cl)cc2)nc(-c2ccccn2)[nH]1	/	13µM*	-16.7%	i	-29.2%	/
O=S(=O)(c1ccc(Oc2ccc(S(=O)(=O)N3CCOCC3)cc2)cc1)N1CCOCC1	i	?	-3.4%	14.6µM*	-2.5%[9.24 µM]	-13.4%
O=c1[nH]ncc(N/N=C\c2cccnc2)c1Cl	i	i	-0.6%	?	2.4%	/
CC(=O)N1CCN(c2csc3ccc(Br)cc3c2=O)CC1	?	i	/	?	/	22.7%
COc1cc(CNC(C)(C)CO)cc(Br)c1OCc1ccc(Cl)cc1Cl	i	?	16.4µM*	18.4µM*	16.4µM*	-25.5%
O=C(CSc1nnc(CNC(=O)C23CC4CC(CC(C4)C2)C3)n1-c1ccccc1)Nc1ccc(F)cc1	i	i	-17.9%	i	-26.4%	0.6%
Cn1cc([N+](=O)[O-])c(C(=O)NCc2cc3cc(Cl)ccc3[nH]2)n1	i	9.2µM*	0.6%	i	16.8%	1.4%
